Assay [1] is described as follows: NCI Yeast Anticancer Drug Screen. Data for the rad50 strain (AID 155).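 Note: 0% = growth of vehicle-only cultures of the same strain.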 As to conditions: S. cerevisiae rad50 strain growth inhibition, stronger effect = higher value. Put shortly: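 Genetically altered yeast (DNA repair pathway); compound treatment; growth inhibition vs vehicle ctrl.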
Assay [2] is described as follows: NCI Yeast Anticancer Drug Screen. Data for the mec2-1 strain (AID 157). As to conditions: S. cerevisiae mec2-1 strain, stronger effect = higher value. In short, it runs like this:
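Compounds were applied to mec2-1 yeast cells. Their growth was then compared with that of vehicle-treated cultures to give growth inhibition.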

The nature of assay [3]: NCI Yeast Anticancer Drug Screen. Data for the sgs1 mgt1 strain (AID 161).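 Note: 0% = growth of cultures given vehicle only.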 As to conditions: S. cerevisiae sgs1 mgt1 strain, stronger effect = higher value. Put shortly: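 Growth of a repair-deficient yeast mutant was monitored after compound treatment and expressed as inhibition relative to vehicle-treated cultures.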
A short description of assay [4]: NCI Yeast Anticancer Drug Screen. Data for the cln2 rad14 strain (AID 165).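 Note: 0% = growth equal to vehicle treated cultures.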 As to conditions: S. cerevisiae cln2 rad14 strain, stronger effect = higher value. In short, it runs like this:
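Strain: cln2 rad14 yeast, altered in cell cycle control and DNA damage repair. Read-out: growth inhibition vs vehicle.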

Assay [5] in a line: NCI Yeast Anticancer Drug Screen. Data for the bub3 strain (AID 167). As to conditions: S. cerevisiae bub3 mutant strain, stronger effect = higher value. In short, it runs like this:
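Yeast carrying a defined mutation is treated with each compound, and growth is compared with that of vehicle-exposed cells to give inhibition.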

Assay [6] is described as follows: NCI Yeast Anticancer Drug Screen. Data for the mlh1 rad18 strain (AID 175). As to conditions: S. cerevisiae mlh1 rad18 strain growth inhibition, stronger effect = higher value. Put shortly: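 A repair-deficient yeast strain is exposed to test compound, and growth is scored relative to vehicle-treated controls.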
The mark [7] stands for this setting: at 5.0 µM (retest, dose inferred, filed as 0.5).
The mark [8] stands for this setting: at 50.0 µM (retest, dose inferred, filed as 5.0).

Compounds without any hit were thinned out: in the full panel of roughly 79,000, 15% have a hit. Unmarked numbers belong to inactive results. Active and inactive are the calls of the source. Cut-off read from the data, not from the text of the source: active = growth inhibition above about 70%; inactive = the rest.

For `O=C(c1ccccc1)N1CCCCC1`, the growth inhibition in assay [1] (setting [7]) was -1%; in assay [1] (setting [8]), 33%; in assay [1] (at 50.0 µM), 81.5% (active); in assay [2] (setting [7]), 0%; in assay [2] (setting [8]) it was 5%; in assay [2] (at 50.0 µM) it was -1.55%. In addition, the growth inhibition in assay [3] (setting [7]) is -2%; in assay [3] (setting [8]), 3%; in assay [3] (at 50.0 µM) it was 23.9%; in assay [4] (setting [7]) it was 2%; in assay [4] (setting [8]), 3%; in assay [4] (at 50.0 µM) it was 48%. The growth inhibition in assay [5] (setting [7]) is -2%; in assay [5] (setting [8]) it was 3%; in assay [5] (at 50.0 µM), 15.5%; in assay [6] (setting [7]), 0%; in assay [6] (setting [8]), 6%; in assay [6] (at 50.0 µM) it was 47%.

In the case of `Cc1ccc(SCc2ccc(Cl)cc2Cl)nn1`, the growth inhibition in assay [1] (setting [7]) was -1%; in assay [1] (setting [8]), 64%; in assay [1] (at 50.0 µM) it was 96.8% (active); in assay [2] (setting [7]) it was -16%; in assay [2] (setting [8]), 85% (active); in assay [2] (at 50.0 µM) it was 94% (active). Moreover, the growth inhibition in assay [3] (setting [7]) is -4%; in assay [3] (setting [8]) it was 85% (active); in assay [3] (at 50.0 µM) it was 82.8% (active); in assay [4] (setting [7]), 0%; in assay [4] (setting [8]) it was 20%; in assay [4] (at 50.0 µM), 25.9%. In addition, the growth inhibition is 12% in assay [5] (setting [7]); 61% in assay [5] (setting [8]); 93.8% (active) in assay [5] (at 50.0 µM); -3% in assay [6] (setting [7]); 78% (active) in assay [6] (setting [8]); 94% (active) in assay [6] (at 50.0 µM).

Consider `Cc1ccc(S(=O)(=O)NC(CCC(=O)Nc2ccccc2)C(=O)O)cc1` (stereo not given), for which the growth inhibition in assay [1] (setting [7]) was -4%; in assay [1] (setting [8]), 0%; in assay [1] (at 50.0 µM) it was 12.8%; in assay [2] (setting [7]), -4%; in assay [2] (setting [8]) it was -4%; in assay [2] (at 50.0 µM), 18.9%. Moreover, the growth inhibition in assay [3] (setting [7]) was -6%; in assay [3] (setting [8]), -20%; in assay [3] (at 50.0 µM) it was 21.2%; in assay [4] (setting [7]), -5%; in assay [4] (setting [8]), -15%; in assay [4] (at 50.0 µM) it was 22%. Besides, the growth inhibition in assay [5] (setting [7]) is -3%; in assay [5] (setting [8]), 2%; in assay [5] (at 50.0 µM) it was 96.2% (active); in assay [6] (setting [7]), 0%; in assay [6] (setting [8]), -2%; in assay [6] (at 50.0 µM), 40.5%.

For `CC(C)OC(=O)c1ccc(CCC2=CC(=O)C=CC2=O)cc1`, the growth inhibition is 34% in assay [1] (setting [7]); 89% (active) in assay [1] (setting [8]); 81.1% (active) in assay [1] (at 50.0 µM); 53% in assay [2] (setting [7]); 99% (active) in assay [2] (setting [8]); 77.2% (active) in assay [2] (at 50.0 µM). The growth inhibition in assay [3] (setting [7]) is 86% (active); in assay [3] (setting [8]), 94% (active); in assay [3] (at 50.0 µM) it was 87.3% (active); in assay [4] (setting [7]), 76% (active); in assay [4] (setting [8]), 91% (active); in assay [4] (at 50.0 µM) it was 61.7%. The growth inhibition in assay [5] (setting [7]) was 92% (active); in assay [5] (setting [8]) it was 95% (active); in assay [5] (at 50.0 µM), 87.4% (active); in assay [6] (setting [7]), 66%; in assay [6] (setting [8]), 98% (active); in assay [6] (at 50.0 µM), 79.2% (active).

For `COC(=O)CCC(=O)c1ccc2c(c1)CC1(Cc3ccccc3C1)C2`, the growth inhibition in assay [1] (setting [7]) was 20%; in assay [1] (setting [8]), 29%; in assay [1] (at 50.0 µM) it was 14.4%; in assay [2] (setting [7]), 24%; in assay [2] (setting [8]), 21%; in assay [2] (at 50.0 µM) it was 3.85%. The growth inhibition in assay [3] (setting [7]) is 24%; in assay [3] (setting [8]), 46%; in assay [3] (at 50.0 µM), 15.3%; in assay [4] (setting [7]) it was 14%; in assay [4] (setting [8]) it was 8%; in assay [4] (at 50.0 µM) it was 17.6%. Further, the growth inhibition in assay [5] (setting [7]) is 25%; in assay [5] (setting [8]) it was 44%; in assay [5] (at 50.0 µM), 41.4%; in assay [6] (setting [7]), 29%; in assay [6] (setting [8]), 30%; in assay [6] (at 50.0 µM), 12.1%.

In the case of `Nc1ccccc1Nc1c([N+](=O)[O-])cc(C(F)(F)F)cc1[N+](=O)[O-]`, the growth inhibition was 53% in assay [1] (setting [7]); 78% (active) in assay [1] (setting [8]); 89.2% (active) in assay [1] (at 50.0 µM); 41% in assay [2] (setting [7]); 55% in assay [2] (setting [8]); 92.3% (active) in assay [2] (at 50.0 µM). Moreover, the growth inhibition in assay [3] (setting [7]) is 48%; in assay [3] (setting [8]), 69%; in assay [3] (at 50.0 µM), 92.7% (active); in assay [4] (setting [7]), 42%; in assay [4] (setting [8]), 55%; in assay [4] (at 50.0 µM), 85.5% (active). The growth inhibition in assay [5] (setting [7]) was 46%; in assay [5] (setting [8]), 61%; in assay [5] (at 50.0 µM) it was 91.4% (active); in assay [6] (setting [7]), 51%; in assay [6] (setting [8]) it was 76% (active); in assay [6] (at 50.0 µM), 90.5% (active).

Regarding `Cn1c(=S)c2[nH]c(SCCN3CCCCC3)nc2n(C)c1=O`, the growth inhibition in assay [1] (setting [7]) was 40%; in assay [1] (setting [8]), 54%; in assay [1] (at 50.0 µM), 97.2% (active); in assay [2] (setting [7]), 28%; in assay [2] (setting [8]), 46%; in assay [2] (at 50.0 µM), 99.3% (active). Further, the growth inhibition in assay [3] (setting [7]) was 20%; in assay [3] (setting [8]) it was 69%; in assay [3] (at 50.0 µM), 99.2% (active); in assay [4] (setting [7]), 28%; in assay [4] (setting [8]), 28%; in assay [4] (at 50.0 µM), 54.5%. Also, the growth inhibition in assay [5] (setting [7]) is 37%; in assay [5] (setting [8]), 57%; in assay [5] (at 50.0 µM) it was 97.8% (active); in assay [6] (setting [7]), 22%; in assay [6] (setting [8]), 55%; in assay [6] (at 50.0 µM), 98.5% (active).

For `CC1=C(C(=O)NCc2ccccc2)C(c2ccccc2[N+](=O)[O-])C(C(=O)NCc2ccccc2)=C(C)N1`, the growth inhibition is 16% in assay [1] (setting [7]); 16% in assay [1] (setting [8]); 71% (active) in assay [1] (at 50.0 µM); 9% in assay [2] (setting [7]); 9% in assay [2] (setting [8]); 84.2% (active) in assay [2] (at 50.0 µM). Moreover, the growth inhibition was -2% in assay [3] (setting [7]); -2% in assay [3] (setting [8]); 81.4% (active) in assay [3] (at 50.0 µM); -4% in assay [4] (setting [7]); -4% in assay [4] (setting [8]); 62.9% in assay [4] (at 50.0 µM). Besides, the growth inhibition in assay [5] (setting [7]) is 15%; in assay [5] (setting [8]), 15%; in assay [5] (at 50.0 µM), 81.1% (active); in assay [6] (setting [7]) it was 4%; in assay [6] (setting [8]), 4%; in assay [6] (at 50.0 µM) it was 77.6% (active).

On to `NC(=S)C1CCC(C2CCCCC2)CC1` (stereo not given), for which the growth inhibition in assay [1] (setting [7]) is 5%; in assay [1] (setting [8]) it was 97% (active); in assay [1] (at 50.0 µM) it was 96.5% (active); in assay [2] (setting [7]) it was 14%; in assay [2] (setting [8]), 96% (active); in assay [2] (at 50.0 µM), 94.8% (active). Moreover, the growth inhibition in assay [3] (setting [7]) was 13%; in assay [3] (setting [8]) it was 97% (active); in assay [3] (at 50.0 µM), 97.2% (active); in assay [4] (setting [7]), -4%; in assay [4] (setting [8]) it was 94% (active); in assay [4] (at 50.0 µM), 83.5% (active). The growth inhibition in assay [5] (setting [7]) was 13%; in assay [5] (setting [8]), 97% (active); in assay [5] (at 50.0 µM) it was 96.3% (active); in assay [6] (setting [7]), 21%; in assay [6] (setting [8]), 97% (active); in assay [6] (at 50.0 µM) it was 95.8% (active).

For `CC(=O)OC1CCC2(C)C3CCC4(C)C(CCC4(Br)C(=O)CBr)C3CC(Br)C2(Br)C1` (stereo not given), the growth inhibition in assay [1] (setting [7]) was -1%; in assay [1] (setting [8]), 19%; in assay [1] (at 50.0 µM) it was 68.8%; in assay [2] (setting [7]), -5%; in assay [2] (setting [8]), 15%; in assay [2] (at 50.0 µM), 52.2%. Also, the growth inhibition in assay [3] (setting [7]) was -5%; in assay [3] (setting [8]), 10%; in assay [3] (at 50.0 µM), 53.4%; in assay [4] (setting [7]) it was -2%; in assay [4] (setting [8]), 9%; in assay [4] (at 50.0 µM), 26.9%. The growth inhibition in assay [5] (setting [7]) was -3%; in assay [5] (setting [8]), 7%; in assay [5] (at 50.0 µM) it was 49.5%; in assay [6] (setting [7]), 3%; in assay [6] (setting [8]) it was -3%; in assay [6] (at 50.0 µM) it was 76.4% (active).
